DRD3 agonist = D3 dopamine receptor (human) agonism. 0.58% of 410,000 active. D3R DiscoveRx beta-arrestin cells, luminescence, 90 min. max activation, %. P35462; in the data active means max activation above about 30%; further: 0% is about no effect
Target sequence (P35462 whole entry, looked up): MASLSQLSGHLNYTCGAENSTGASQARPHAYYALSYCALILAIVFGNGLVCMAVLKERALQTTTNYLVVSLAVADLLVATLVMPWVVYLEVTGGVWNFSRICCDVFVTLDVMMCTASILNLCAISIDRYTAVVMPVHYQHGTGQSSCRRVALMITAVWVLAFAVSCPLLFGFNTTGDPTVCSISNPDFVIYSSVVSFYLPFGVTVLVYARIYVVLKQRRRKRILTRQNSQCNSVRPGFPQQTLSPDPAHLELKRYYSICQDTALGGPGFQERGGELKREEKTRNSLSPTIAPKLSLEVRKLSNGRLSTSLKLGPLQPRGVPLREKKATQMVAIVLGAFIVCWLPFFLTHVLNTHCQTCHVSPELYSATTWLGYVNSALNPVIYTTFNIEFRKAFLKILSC
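Agonist-mode cell screen: cells plated at 1500/well and incubated overnight at 37 °C, then exposed to library compounds for 90 min at 37 °C. Detection reagent was added for 30–60 min at room temperature, and luminescence was read.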
TGFb inhibitor = inhibitors of TGF-b signaling; HepG2 CAGA-GFP TGF-b/SMAD3 reporter, GFP fluorescence, 18 h; TGF-beta stimulated, 500 pg/mL final; Potency, µM (top dose mostly 46.1 µM), for inactives: top-dose activity, negative = inhibition, hits mostly inhibitors; 1.2% of 410,000 active; AID 588855; further: potency means the concentration at half of the fitted maximal effect; on the % scale 0 is the no-effect control and ±100 the full control effect; nearly all actives have a fitted effect of over 65% in size
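Using HEPG2 CAGA-GFP reporter cells at 1000 cells/well, we pinned test compounds, stimulated with recombinant TGF-beta (500 pg/mL final) and measured total well GFP after 18 h.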
DRD3 antagonist = blocks the human D3 dopamine receptor | max response, negative = inhibition, % | D3R cells, DiscoveRx beta-arrestin luminescence, antagonist mode; stronger effect = lower value | 2.5% of 360,000 active; in the data active means max response below about -50%; inconclusive means no clear call, values can overlap the other calls; further: on the % scale 0 is the no-effect control and ±100 the full control effect
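Cells plated overnight at 1500 cells/well, then exposed to library compounds with dopamine controls for 90 minutes at 37 degrees C. DiscoveRx reagent added for 30–60 minutes at room temperature; luminescence read, quantitative HTS format.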
ATXN viability = cell viability loss in ATXN counter-screen. Potency, µM (doses to about 56.7 µM), actives largely listed as cytotoxic. AID 651635. S2 cells (HEK-293 line with an ATXN2-luciferase reporter) viability, CellTiter-Fluor protease fluorescence, 24 h. 0.49% of 400,000 active; further: potency means the concentration at half of the fitted maximal effect; nearly all actives have a fitted effect of over 40% in size
HepG2 viability = kills HepG2 cells in TGF-b inhibitor counter-screen. HepG2 CAGA-GFP viability, ATP luminescence, 18 h. Potency, µM (titrated, usually from 46.1 µM), for the others: at the top dose activity change, negative = cytotoxicity, usual class: cytotoxic. 0.76% of 410,000 active. AID 588856; further: potency means the concentration at half of the fitted maximal effect
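CellTiter-Glo luminescence gave cytotoxicity after 18 hours at 37 degrees C. The cells were HepG2 CAGA-GFP in 1% FBS DMEM, stimulated with 500 pg/mL TGF-beta after compound addition. %Activity was normalised to no-cell wells (complete cell-killing) and DMSO (no toxicity), and curves were fitted and classified.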
ATXN2 expr inh = inhibitors of ATXN2 expression; HEK-293 ATXN2-luciferase reporter, luminescence, 24 h; 0.72% of 360,000 active; Potency, µM (doses to about 57 µM), without a hit: at the highest dose activity change, negative = inhibition, hits mostly inhibitors; further: potency means the concentration at half of the fitted maximal effect; on the % scale 0 is the no-effect control and ±100 the full control effect; nearly all actives have a fitted effect of over 55% in size
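qHTS (up to 57 uM final) was run with 24 h compound exposure of reporter cells at 37 °C. Each well was multiplexed: SteadyGlo luminescence measured ATXN2-luciferase expression after a fluorogenic Gly-Phe-AFC viability readout (25 uM final).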
* hit, by the source's call; i = inactive; ? = inconclusive; · = no result given; [ ] = remark or other dose. Most compounds without a hit are left out; they make up all but 4.8% or so of the library. Unless noted, the call rests on the fitted dose curve; in most records, active means well fitted curve in the direction sought with a large enough effect; inconclusive means small, poorly fitted or top-dose-only effect, or another doubt; inactive means no such curve, though single readings can be large; an effect the other way counts as inactive or inconclusive.

SMILES	DRD3 agonist	TGFb inhibitor	DRD3 antagonist	ATXN viability	HepG2 viability	ATXN2 expr inh
Clc1ccc(CN2CCSCC2)cc1Cl	-14	-7%	-11	i	-1%	-2%
C1=Cc2ccccc2/C1=C\c1cccc(/C=C2\C=Cc3ccccc32)c1	·	?	·	·	-97%	·
O=[N+]([O-])c1ccc(N=Nc2ccc(O)c3ccccc23)cc1	-14	?	-71*	?	13µM*	?
Cc1ccccc1OCC(=O)N1N=C(C(F)(F)F)CC1(O)C(C)(C)C (configuration not stated)	-5	?	-18	i	11µM*	-26%
COc1ccc(/C=C/C(=O)Nc2ccc3nc(N4CCC(C)CC4)cc(C)c3c2)cc1OC	-16	-29%	·	·	-20%	·
C=C1NN(Cc2ccccc2)C(=O)N1c1ccc(OCc2ccccc2)cc1	·	31%	·	·	1%	·
CCN(CC(=O)NCc1ccc(Cl)cc1)C(=O)/C=C/c1cc(OC)c(OC)c(OC)c1	0	3%	2	i	-1%	-13%
CCc1nc2ccc(C(=O)Nc3ccc(OC)c(OC)c3)cn2c1N(C)CCC(C)C	-6	14µM*	0	·	20µM*	?
COc1ccc(S(=O)(=O)n2nc(C)c(S(=O)(=O)N3CCC(C)CC3)c2C)cc1C	9	-14%	·	i	6%	9%
COc1ccc(OC)c(/C=N\NC(=O)c2ccc(-c3ccccc3)cc2)c1	1	3%	-17	i	-24%	-20%
O=C(c1ccc([N+](=O)[O-])cc1)N(Cc1ccccc1)c1ccccn1	-16	13%	-55*	i	14%	4%
CCC1(c2ccccc2)CN(C)C1=O (configuration not stated)	-2	16%	-13	i	-9%	·
Cc1cccc(OCC(O)CNC(C)(C)C)c1C (configuration not stated)	·	·	·	i	·	-7%
Cc1ccc(S(=O)(=O)Cc2ccc(C(=O)OCc3ccccc3)cc2)cc1	-2	6%	19	i	-8%	-3%
Cc1cc(N2CCN(c3ncccn3)CC2)nc2c(C)cccc12	36*	-27%	18	i	-28%	-6%
COC(=O)C1CCN(C2=C(NS(=O)(=O)c3ccc(Cl)cc3)C(=O)c3ccccc3C2=O)CC1	-6	?	-15	?	-64%	-25%
Cc1ccc(CN2CCN(C(=O)c3ccco3)CC2)cc1	31*	-5%	0	i	0%	-7%
Cc1ccccc1-c1cc2nccc(-c3cc(Cl)ccc3O)n2n1	-6	25%	·	i	2%	-7%
CCO[C@H]1OC(C(=O)NC2CC2)=C[C@@H](c2c[nH]c3ccccc23)[C@@H]1CCCO	2	4%	27	i	0%	8%
CC(=O)C1=C(C)OC(N)=C(C#N)C1c1cc([N+](=O)[O-])ccc1Cl (configuration not stated)	-6	?	-22	i	6.3µM*	-24%
COc1cc(/C=C2\CCCc3c2nc2ccccc2c3C(=O)O)cc([N+](=O)[O-])c1O	-30	-7%	-100*	?	-2%	-14%
CC(C)Cn1cnc2c(c(-c3ccccc3)c(-c3ccccc3)n2Cc2ccco2)c1=N	-2	?	-62*	?	13µM*	-38%
O=C(CN1CCOCC1)Nc1nc2ccc([N+](=O)[O-])cc2s1	-22	0%	-85*	i	-26%	-4%
CCN1CCN(c2cc(C)c3cc(NC(=O)c4cncc(Br)c4)ccc3n2)CC1	-11	-2%	-69*	i	-47%	-16%
Cc1cc2nc(-c3ccc(NC(=O)c4ccc(OCC(C)C)cc4)cc3)oc2cc1C	-20	-18%	·	·	-9%	·
CCOc1ccc(CNC(=O)C2CCN(S(=O)(=O)N3CCCCC3)CC2)cc1	7	?	·	·	-6%	·
CCN1CCc2c(sc(NC(=O)Cc3ccccc3)c2C(=O)OC)C1	-18	-11%	-103*	i	-3%	-27%

Compound activity: PubChem BioAssay, National Center for Advancing Translational Sciences (NCATS)
